GLP-1R agonist – agonists of human GLP-1 receptor; P43220; HEK293 GLP-1R CRE-luciferase, luminescence, 4-6 h; cells express a hypersensitive GLP-1R form; Potency, µM (titrated, usually from 45.6 µM), for the others: at the highest dose activation, most hits filed as activators; 380,000 compounds, 0.007% hits; also: % of control where 0% means no effect
Target sequence (P43220 whole entry, looked up): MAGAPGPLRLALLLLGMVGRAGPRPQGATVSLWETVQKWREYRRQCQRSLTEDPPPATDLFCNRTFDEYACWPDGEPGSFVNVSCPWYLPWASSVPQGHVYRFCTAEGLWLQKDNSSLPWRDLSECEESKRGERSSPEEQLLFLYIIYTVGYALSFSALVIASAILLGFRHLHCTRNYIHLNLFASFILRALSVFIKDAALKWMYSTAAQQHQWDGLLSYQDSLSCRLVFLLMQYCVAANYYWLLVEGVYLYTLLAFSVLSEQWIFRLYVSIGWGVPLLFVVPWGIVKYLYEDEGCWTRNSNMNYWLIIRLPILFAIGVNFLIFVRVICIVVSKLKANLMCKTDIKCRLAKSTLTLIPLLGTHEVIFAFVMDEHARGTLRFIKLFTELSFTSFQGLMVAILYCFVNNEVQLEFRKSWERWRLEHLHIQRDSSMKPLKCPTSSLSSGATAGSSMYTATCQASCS
ATXN2 expr inh – inhibitors of ATXN2 expression; HEK-293 ATXN2-luciferase reporter, luminescence, 24 h; Potency, µM (series often up to 57 µM), for inactives: at the highest dose activity change, negative = inhibition, most hits filed as inhibitors; 360,000 compounds, 0.72% hits; AID 1745845; also: % is scaled to controls: 0 for no effect and ±100 for the full control effect; nearly all actives have a fitted effect of over 55% in size
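ATXN2-luciferase reporter cells (luciferase flanked by upstream and downstream ATXN2 gene portions) were treated 24 h at 37 °C with compounds at up to 57 uM. SteadyGlo luminescence gave expression; GF-AFC fluorescence gave viability.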
S2 tox – viability counter-screen for ATXN expression inhibitors | S2 cells (HEK-293 line with an ATXN2-luciferase reporter) viability, CellTiter-Fluor protease fluorescence, 24 h | Potency, µM (titrated, usually from 56.7 µM), usual class: cytotoxic | 400,000 compounds, 0.49% hits | AID 651635; also: nearly all actives have a fitted effect of over 40% in size
TGFb inhibitor – inhibitors of TGF-b signaling; HepG2 CAGA-GFP TGF-b/SMAD3 reporter, GFP fluorescence, 18 h; TGF-beta stimulated, 500 pg/mL final; Potency, µM (doses to about 46.1 µM), without a hit: top-dose activity, negative = inhibition, actives largely listed as inhibitors; 410,000 compounds, 1.2% hits; AID 588855; also: % is scaled to controls: 0 for no effect and ±100 for the full control effect; nearly all actives have a fitted effect of over 65% in size
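Smad-responsive CAGA-GFP expression was quantified in HEPG2 cells exposed to compounds and 500 pg/mL final TGF-beta for 18 h at 37 degrees C; unstimulated wells defined full inhibition.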
HepG2 tox – HepG2 cytotoxicity, counter-screen for TGF-b inhibitors; HepG2 CAGA-GFP viability, ATP luminescence, 18 h; Potency, µM (top dose mostly 46.1 µM), without a hit: top-dose activity change, negative = cytotoxicity, usual class: cytotoxic; 410,000 compounds, 0.76% hits
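CellTiter-Glo luminescence gave cytotoxicity after 18 hours at 37 degrees C. The cells were HepG2 CAGA-GFP in 1% FBS DMEM, stimulated with 500 pg/mL TGF-beta after compound addition. %Activity was normalised to no-cell wells (complete cell-killing) and DMSO (no toxicity), and curves were fitted and classified.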
GLP-1R inv ag – GLP-1 receptor (human) inverse agonism | HEK293 GLP-1R CRE-luciferase, luminescence, 24 h; GLP-1R form is constitutively active | Potency, µM (titrated, usually from 38.3 µM), inactives show at the top dose activity change, negative = inhibition, usual class: inhibitors | 410,000 compounds, 1.6% hits; also: % is scaled to controls: 0 for no effect and ±100 for the full control effect; nearly all actives have a fitted effect of over 55% in size
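HEK293 cells stably co-expressing constitutively active GLP-1R and a cAMP-responsive luciferase reporter were seeded in DMEM with 10% Nu serum, given compounds after 12 h, and incubated 24 h at 37 deg C. Luminescence was then read.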
* marks the source's active call; other numbers are inactive results; i = inactive; ? = inconclusive; nt = not tested or not shown; ! = not active in a repeat; [ ] = another dose, or the depositor's remark. This is a sample that favours compounds with a hit; in the whole collection about 3.7% have one here. Calls follow the shape of the dose curve; as a rule, active = well fitted curve in the direction sought with a large enough effect; inconclusive = small, poorly fitted or top-dose-only effect, or another doubt; inactive = no such curve, though single readings can be large; an effect the other way counts as inactive or inconclusive. Potency is read from the fitted curve at half-maximal effect.

SMILES	GLP-1R agonist	ATXN2 expr inh	S2 tox	TGFb inhibitor	HepG2 tox	GLP-1R inv ag
CN(CC1COc2ccccc2O1)c1nc(-c2cccnc2)nc2ccccc12 (configuration not stated)	?	60%	i	?	5µM*	?
C[C@@]12OC(=O)[C@]1([C@@H](O)[C@@H]1C=CCCC1)NC(=O)[C@H]2CCCl	nt	0.019µM*	nt	nt	nt	nt
O=C(Nc1ccc(OC(F)(F)F)cc1)Oc1ccccc1N1CCCCC1	-5%	nt	?	13µM*	-102%	?
[S]=[Sb][S][Sb]=[S]	-3%	nt	nt	nt	nt	nt
Cc1ccc2c(c1)C1CN(C)CCC1N2C(=O)c1cccs1 (configuration not stated)	10%	-3%	i	6%	13%	?
COc1ccccc1NC(=O)N(Cc1ccc2c(c1)OCO2)C1CCN(Cc2ccccc2)CC1	nt	?	?	8.9µM*	-29%	?
CC(=Cc1csc(C)n1)[C@@H]1C[C@H]2O[C@@H]2CCC[C@H](C)[C@@H](O)[C@@H](C)C(=O)C(C)(C)[C@@H](O)CC(=O)O1	nt	-22%	nt	nt	nt	nt
Cc1oc(-c2ccccc2Cl)nc1CN1C(=O)CN=C(c2ccccc2)c2ccccc21	1%	-19%	?	16µM*	-12%	-31%
CN[C@@]1(c2ccccc2Cl)CCCCC1=O	nt	nt	i	nt	nt	nt
COc1ccccc1Cc1c(-c2ccc(C)cc2)nc2cc(C)c(Br)c(C)n12	-1%	71%	i	nt	nt	?
Cc1ccccc1-n1c(O)c(/C=C2/C(c3ccccc3)=Nc3ccccc32)c(=O)[nH]c1=O	-17%	13%	i	25µM*	-42%	?
Cc1cc2c(C(C)C)c(O)c(O)c(C=O)c2c(O)c1-c1c(C)cc2c(C(C)C)c(O)c(O)c(C=O)c2c1O	7%	?	25µM*	1.1µM*	1.4µM*	nt
Cc1cccn2c(=O)c(/C=C(\C#N)c3nc4ccccc4s3)c(Oc3ccc(F)cc3)nc12	nt	0%	?	-24%	11%	7%
COc1ccc(C(c2nnnn2-c2c(C)cccc2C)N2CCC(n3c(=O)[nH]c4ccccc43)CC2)cc1 (configuration not stated)	-7%	?	?	?	-46%	?
Sc1ccccc1Cl	nt	-4%	i	nt	nt	nt
CN1C2CCC1/C(=C/c1ccccn1)C(=O)/C2=C\c1ccccn1	-8%	?	?	2.8µM*	10µM*	-89%
CCN(CC)CC(O)c1ccc(C2CCCC2)cc1 (configuration not stated)	-1%	-22%	i	18%	2%	7.1µM*
CCOC1=C2[C@@H](CN(S(=O)(=O)c3ccccc3C)[C@H]2c2ccc(Cl)cc2)[C@H]2C(=O)NC(=O)[C@H]2C1	-1%	-9%	?	-8%	-21%	-2%
COc1ccc2c3c1O[C@H]1[C@@H](O)C=C[C@H]4[C@@H](C2)N(C)CC[C@@]341	nt	?	14µM*	nt	nt	nt
CCC(=O)C(CCN(C)C)(c1ccccc1)c1ccccc1	nt	-17%	i	nt	nt	nt
CCOC(=O)[C@]12Cc3cc(OC)c(OC)cc3[C@H]1N(Cc1ccccc1)C(=O)c1ccccc12	3%	-20%	i	-3%	-18%	-9%
Cn1c(O)c(C=NC2CC3CCC2(C)C3(C)C)c(=O)[nH]c1=O (configuration not stated)	-4%	-22%	i	5%	-9%	13%
COc1cccc2c1C(=O)c1c(O)c3c(c(O)c1C2=O)CC(O)(C(C)=NO)CC3OC1CC(N)C(O)C(C)O1 (configuration not stated)	-5%	1.6µM*	?	6.3µM*	3%	10µM*
Cc1cccc(N2C(=O)NC(=O)/C(=C\c3cc(C)n(-c4sc5c(c4C#N)CCCC5)c3C)C2=O)c1C	8%	-31%	i	7.1µM*	13µM*	3.5µM*
O=C(Nc1ccc2oc(-c3cccnc3)nc2c1)c1ccc(-c2cccc(Cl)c2)o1	nt	nt	nt	?	5%	4%
SMILES	GLP-1R agonist	ATXN2 expr inh	S2 tox	TGFb inhibitor	HepG2 tox	GLP-1R inv ag
Cn1ncnc2c(=O)n(C)c(=O)nc1-2	-10%	3.5µM*	4.5µM*	0.11µM*	0.2µM*	?
CCCCOc1ccc(CNC(=O)c2cc3n(n2)CCCN(Cc2ccc(C)cc2)C3=O)cc1	nt	?	?	?	-2%	?
COC(=O)C1=C(c2cc3ccccc3s2)C[C@@H]2CC[C@H]1N2C(=O)NC1CC1	-5%	-12%	i	-26%	-30%	-30%
COc1ccc2c(c1)c(=O)c(C(=O)c1ccc(Cl)cc1)cn2CC(=O)Nc1ccc2c(c1)OCCO2	0%	?	?	3%	1%	8%
CCCCn1c(O)c(C=NC2CC3CCC2(C)C3(C)C)c(=O)[nH]c1=O (configuration not stated)	4%	9%	i	-6%	-13%	5.6µM*
C[C@]12CC[C@@H]3c4ccc(OC(=O)N(CCCl)CCCl)cc4CC[C@@H]3[C@H]1CC[C@@H]2OP(=O)(O)O	-6%	nt	nt	nt	nt	nt
ClCCN(CCCl)c1ccc(-n2cnc3c(Cl)ncnc32)cc1	-3%	16µM*	nt	4%	2%	?
CCN[C@H](C)Cc1cccc(C(F)(F)F)c1	nt	12%[116 µM]	i	nt	nt	nt
COc1cc(C[C@@H](C)N)c(OC)cc1C	nt	-19%[116 µM]	?	nt	nt	nt
COc1cc(C=O)ccc1OC(=O)Nc1ccccc1	3%	26%	i	0%	-176%	1%
COc1cccc(C(=O)CCN[C@@H](C)[C@H](O)c2ccccc2)c1	15%	?	32µM*!	nt	nt	nt
O=C(CCl)c1ccc(Cl)cc1Cl	12%	?	11µM*!	nt	nt	nt
CC(C)C[C@H]1C(=O)N2CCC[C@@H]2[C@@]2(O)O[C@](NC(=O)[C@@H]3C=C4c5cccc6[nH]cc(c56)C[C@@H]4N(C)C3)(C(C)C)C(=O)N12	nt	nt	i	nt	nt	nt
Cc1ccc(-c2cc(-c3ccccc3)cc(-c3ccccc3)[n+]2-c2ccccc2)cc1	-10%	3.5µM*	13µM*	5.6µM*	-65%	?
O=C1NC(=O)C(=Cc2ccc(SC3CCCCC3)o2)C(=O)N1	-7%	18µM*	nt	?	-59%	?
c1ccc(-c2cc(-c3ccccc3)[n+](-c3ccccc3)c(-c3ccccc3)c2)cc1	-10%	8.9µM*	nt	13µM*	-23%	?
C[C@H](CO)N1C[C@H](C)[C@@H](CN(C)C(=O)c2ccc3c(c2)OCO3)Oc2cc(/C=C/c3ccccc3)ccc2S1(=O)=O	-3%	?	?	-15%	-30%	-18%

Screens (PubChem)
